Test results: PubChem BioAssay (NCATS)
Values joined by “and” are separate entries in the source; they are usually repeats but may differ in a detail not shown here. Equal entries are not always repeated. Results filed as inconclusive are left out. Where a structure was tested more than once in an assay, its records may differ in their call. Active and inactive are the calls of the source. Calls follow the shape of the full dose curve.

Target: Vitamin D3 receptor (Homo sapiens) (UniProt P11473)
Sequence (P11473 whole entry, looked up): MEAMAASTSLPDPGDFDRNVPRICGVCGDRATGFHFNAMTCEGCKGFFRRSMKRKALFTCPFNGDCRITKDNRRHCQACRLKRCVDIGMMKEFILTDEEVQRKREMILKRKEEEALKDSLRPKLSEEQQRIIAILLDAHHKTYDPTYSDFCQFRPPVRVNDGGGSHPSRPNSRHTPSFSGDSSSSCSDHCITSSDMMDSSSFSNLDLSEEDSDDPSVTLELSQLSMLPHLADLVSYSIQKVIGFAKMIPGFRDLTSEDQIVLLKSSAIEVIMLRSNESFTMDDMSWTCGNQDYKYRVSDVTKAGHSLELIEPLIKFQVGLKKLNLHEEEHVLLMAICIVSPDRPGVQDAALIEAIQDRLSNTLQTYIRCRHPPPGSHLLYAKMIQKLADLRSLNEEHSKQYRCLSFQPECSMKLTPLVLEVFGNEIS
Assay: qHTS assay for small molecule antagonists of vitamin D receptor signaling (AID 588541); also: potency is read from the fitted curve at half-maximal effect;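 as to activity change, negative = inhibition: receptor activated by calcitriol during compound treatment; % is scaled to controls: 0 for no effect and ±100 for the full control effect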
Details: HEK293T VDR-UAS-bla, beta-lactamase ratio, antagonist mode; series mostly up to 76.7 µM; activity change, negative = inhibition: at the top concentration
Procedure, shortened: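 VDR-UAS-bla HEK293T cells (2000/well, 2% charcoal-stripped FBS) were treated with titrated compounds plus 1-alpha,25-dihydroxyvitamin D3 (50 nM or 3 nM final) for 16 h at 37 C. CCF4 beta-lactamase fluorescence was read; Hill fits gave IC50.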

SMILES	activity change, negative = inhibition	Potency
CCCCCCCCCCCCCC(=O)OC(C)C	6.41% (inactive)	–
CCCCCCCCCCCCCCCC(=O)O	9.42% (inactive)	–
CCCCCCCCCCCCCCCCO	-6.33% (inactive)	–
CCOc1ccc(NC(C)=O)cc1	–	inactive
Oc1c(Cl)cc(Cl)c(Cl)c1Cc1c(O)c(Cl)cc(Cl)c1Cl	-1.7% (inactive)	–
CC1(C)OC[C@@H]2O[C@@]3(C(=O)O)OC(C)(C)O[C@H]3[C@@H]2O1	-0.664% (inactive)	–
C=C[C@@]1(C)CC(=O)[C@]2(O)[C@@]3(C)[C@@H](O)CCC(C)(C)[C@@H]3[C@H](O)[C@H](OC(C)=O)[C@@]2(C)O1	7.55% (inactive)	–
CCOc1ccccc1C(N)=O	5.3% (inactive)	–
CCCN(CCC)S(=O)(=O)c1ccc(C(=O)O)cc1	–	inactive
CCCCC(CC)COC(=O)c1ccc(N(C)C)cc1 (centres undefined)	–	inactive
COc1ccc(C(Cl)=C(c2ccc(OC)cc2)c2ccc(OC)cc2)cc1	4.7% (inactive)	–
COc1cc([C@H]2Oc3cc([C@H]4Oc5cc(O)cc(O)c5C(=O)[C@@H]4O)ccc3O[C@@H]2CO)ccc1O	0.592% (inactive)	–
Oc1ccc(Cl)cc1Cc1cc(Cl)ccc1O	-12.1% (inactive)	–
NC(=O)c1ccccc1O	6.22% (inactive)	–
CCCCCCCC/C=C\CCCCCCCCN	6.43% (inactive)	–
CC(C)(C)CC(C)(C)c1ccc(O)c(-n2nc3ccccc3n2)c1	-12.8% (inactive)	–
NCCNc1cccc2ccccc12	–	inactive and 31.6 µM (active)
CCCCCCCCOc1ccc(C(=O)c2ccccc2)c(O)c1	-2.46% (inactive)	–
CCCCOC(=O)CC(CC(=O)OCCCC)(OC(C)=O)C(=O)OCCCC	6.45% (inactive)	–

Target: Vitamin D3 receptor (Homo sapiens) (UniProt P11473)
Assay: qHTS assay for small molecule agonists of vitamin D receptor signaling (AID 588543);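 also: 0% = DMSO basal and 100% = reference agonist control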
Details: HEK293T VDR-UAS-bla, beta-lactamase ratio, 16 h; series mostly up to 76.8 µM; activation: at the top concentration
Procedure, shortened: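 GeneBLAzer VDR-UAS-bla HEK293T cells in 2% charcoal-stripped FBS medium were dosed with compound titrations for 16 h at 37 °C; CCF4 β-lactamase readout (405 nm ex, 460/530 nm em). EC50 and efficacy from Hill fits, normalized to 50 nM calcitriol (100%) and DMSO (0%).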

SMILES	activation	outcome
CCCCCCCCCCCCCC(=O)OC(C)C	0.89% (inactive)	–
CCCCCCCCCCCCCCCC(=O)O	4.38% (inactive)	–
CCCCCCCCCCCCCCCCO	-1.54% (inactive)	–
CCOc1ccc(NC(C)=O)cc1	–	inactive
CC1(C)OC[C@@H]2O[C@@]3(C(=O)O)OC(C)(C)O[C@H]3[C@@H]2O1	0.193% (inactive)	–
C=C[C@@]1(C)CC(=O)[C@]2(O)[C@@]3(C)[C@@H](O)CCC(C)(C)[C@@H]3[C@H](O)[C@H](OC(C)=O)[C@@]2(C)O1	-1.67% (inactive)	–
CCOc1ccccc1C(N)=O	-1.51% (inactive)	–
C#C[C@]1(O)CC[C@H]2[C@@H]3CCC4=Cc5oncc5C[C@]4(C)[C@H]3CC[C@@]21C	-3.65% (inactive)	–
CCCN(CCC)S(=O)(=O)c1ccc(C(=O)O)cc1	-2.19% (inactive)	–
CCCCC(CC)COC(=O)c1ccc(N(C)C)cc1 (centres undefined)	–	inactive
COc1ccc(C(Cl)=C(c2ccc(OC)cc2)c2ccc(OC)cc2)cc1	3.22% (inactive)	–
O=C(O)c1ccc(S(=O)(=O)N(Cl)Cl)cc1	-2.28% (inactive)	–
COc1cc([C@H]2Oc3cc([C@H]4Oc5cc(O)cc(O)c5C(=O)[C@@H]4O)ccc3O[C@@H]2CO)ccc1O	-2.5% (inactive)	–
Oc1ccc(Cl)cc1Cc1cc(Cl)ccc1O	–	inactive
NC(=O)c1ccccc1O	-1.63% (inactive)	–
CCCCCCCC/C=C\CCCCCCCCN	0.676% (inactive)	–
CC(C)(C)CC(C)(C)c1ccc(O)c(-n2nc3ccccc3n2)c1	-4.98% (inactive)	–
NCCNc1cccc2ccccc12	–	inactive
CCCCCCCCOc1ccc(C(=O)c2ccccc2)c(O)c1	0.797% (inactive)	–
CCCCOC(=O)CC(CC(=O)OCCCC)(OC(C)=O)C(=O)OCCCC	2.89% (inactive)	–
